Assay results reported in PubChem BioAssay AID720582 (The Scripps Research Institute Molecular Screening Center, 2013).
In all, about 370,000 compounds went through this assay and about 2,300 (0.62%) were called active.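 Rule for the calls: active = inhibition above a per-campaign cutoff equal to the mean of compounds falling between control-based bounds plus 3 SD (cut at about 20% in these data); inactive = the rest.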 The list comes from a sample in which actives are over-represented; it also holds similar structures and randomly drawn compounds.

What follows are molecules tested against Disintegrin and metalloproteinase domain-containing protein 10 (Homo sapiens) (UniProt O14672) (assay: blockers of ADAM10 peptide cleavage – biochemical, QFRET, HTS, primary screen (AID 720582;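 note: 0% = DMSO wells while the 100% control is not disclosed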)). Details: recombinant ADAM10, EDANS/DABCYL FRET peptide cleavage, 3 h; at 7 µM; stronger effect = higher value.
Disintegrin and metalloproteinase domain-containing protein 10 (Homo sapiens), sequence (O14672 214-748 limits assumed): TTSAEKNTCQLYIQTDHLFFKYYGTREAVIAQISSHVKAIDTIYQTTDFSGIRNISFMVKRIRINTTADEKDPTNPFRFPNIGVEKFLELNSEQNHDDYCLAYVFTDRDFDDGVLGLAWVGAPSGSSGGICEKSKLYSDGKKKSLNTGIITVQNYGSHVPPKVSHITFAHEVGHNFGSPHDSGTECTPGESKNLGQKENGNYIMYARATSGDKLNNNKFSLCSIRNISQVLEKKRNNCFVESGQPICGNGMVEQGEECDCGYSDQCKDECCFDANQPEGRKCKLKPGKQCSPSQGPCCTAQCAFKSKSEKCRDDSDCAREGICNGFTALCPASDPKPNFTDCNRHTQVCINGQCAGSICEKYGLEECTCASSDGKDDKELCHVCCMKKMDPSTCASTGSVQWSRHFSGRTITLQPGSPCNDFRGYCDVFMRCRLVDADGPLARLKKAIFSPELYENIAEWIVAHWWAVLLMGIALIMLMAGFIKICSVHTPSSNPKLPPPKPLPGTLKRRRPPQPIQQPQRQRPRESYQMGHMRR
For `CCCn1nnnc1NCc1ccc(OC)cc1`, the inhibition was 0.98% (inactive). `O=S(=O)(c1cccc(S(=O)(=O)N2CCC(n3nnc4ccccc43)CC2)c1)N1CCCCC1` was tested, and the inhibition was 20.5% (active). With `C#CCN([C@H](C(=O)OC)C(C)CC)S(=O)(=O)c1ccccc1Br` (stereo partly specified) the inhibition was 5.73% (inactive). For `CSCCC1NC2(C(=O)Nc3ccc(Cl)cc32)[C@@H]2C(=O)N(C3CCCC3)C(=O)[C@H]12` (stereo partly specified), the inhibition was 11.7% (inactive). For `CCN1C(=O)C(CC(=O)Nc2cc(C)ccc2C)SC1=Nc1ccc(S(N)(=O)=O)cc1` (stereo unspecified), the inhibition was 3.57% (inactive). In the case of `CC(C)C(=O)Nc1cccc(NC(=S)NC(=O)C(c2ccccc2)c2ccccc2)c1`, the inhibition is reported as 21.2% (active). `Cc1c(C(C)c2ccccc2O)[nH]c2ccccc12` (stereo unspecified) was tested, and the inhibition was 11.8% (inactive). `Cc1ccc(NC(=O)COC(=O)CNC(=O)c2ccc(Cl)cc2Cl)cc1S(=O)(=O)N1CCOCC1` was tested, and the inhibition was 7.22% (inactive). With `O=C(NCc1cccs1)C1CCN(S(=O)(=O)c2ccccc2[N+](=O)[O-])CC1` the inhibition was 7.43% (inactive). `CNC(=O)C[C@H]1C(=O)N(c2ccc(OC)cc2)C[C@@H]1Cc1ccccc1` was tested, and the inhibition was -1.73% (inactive). `CCOC(=O)[C@]12CCCCC/C=C\1N(Cc1ccc(OC)cc1)C(=O)[C@H]2CC(=O)N1CCOCC1` was tested, and the inhibition was 3.26% (inactive). `CCOc1ccc(Br)cc1S(=O)(=O)Nc1cccc(S(=O)(=O)N(CC)CC)c1` was tested, and the inhibition was 0.81% (inactive). With `COc1cccc(NC(=O)C/C(C)=N/NC(=O)C2CCCCC2)c1` the inhibition was 15.3% (inactive). In the case of `CCOc1cc(/C=N/NC(=O)c2cc(-c3ccccc3)nc3ccccc23)ccc1O`, the inhibition is reported as 22.1% (active). With `O=C(CCS(=O)(=O)c1ccccc1)Nc1ccc(Cl)c(Cl)c1` the inhibition was -2.68% (inactive). In the case of `Cc1ccc(C)c(NC(=S)NNC(=O)c2csc(C)c2)c1`, the inhibition is reported as 24.9% (active). In the case of `CN(NS(=O)(=O)c1cccs1)c1ncc(C(F)(F)F)cc1Cl`, the inhibition is reported as -3.41% (inactive). For `O=C1CCC(C(=O)OCC(=O)Nc2ccc(OC(F)F)cc2)=NN1`, the inhibition was 5.49% (inactive). With `COc1cc(/C=N/n2c(C)n[nH]c2=S)ccc1OCc1ccccc1` the inhibition was 20.3% (active). For `Cc1cccc(CCNS(=O)(=O)c2ccc(S(=O)(=O)NC3CCCC3)cc2)c1`, the inhibition was 27.1% (active). In the case of `C[C@@H](NC(=O)c1nc[nH]c1C(=O)N1CCN(C(=O)OC(C)(C)C)CC1)c1ccccc1`, the inhibition is reported as -5.64% (inactive). In the case of `COc1ccc(N2CCN(CCNS(=O)(=O)c3ccc([N+](=O)[O-])cc3)CC2)cc1`, the inhibition is reported as 5.38% (inactive). For `CC(C)(C)OC(=O)CNC(=O)c1[nH]cnc1C(=O)N[C@@H](Cc1ccccc1)C(=O)OCc1ccccc1`, the inhibition was 27% (active). For `CCCCC(=O)N[C@@H]1CC[C@@]23CCCN2C(=O)CCC[C@H]3[C@H]1C`, the inhibition was -8.02% (inactive). In the case of `O=C1CC[C@@]23CCCN2C(=O)CCC[C@H]3[C@H]1Cc1ccccc1`, the inhibition is reported as -4.62% (inactive). For `CC(=O)N1CCc2cc(S(=O)(=O)NCCC(=O)N3CCCC3)ccc21`, the inhibition was -14% (inactive). `C#CCN(C[C@@H]1[C@@H](OC(=O)NC2CC2)[C@@H](OC(=O)NC2CC2)Cn2c(=O)ccc(=O)n21)S(=O)(=O)c1ccc(C)cc1` was tested, and the inhibition was -5.52% (inactive). With `Cc1ccc(N(CC(=O)Nc2cc(C)cc(C)c2)S(=O)(=O)c2cccc3nonc23)cc1` the inhibition was 14.3% (inactive). In the case of `CCCC1CCC2(CCCN2CCOC(=O)NCc2ccccc2)CC1` (stereo unspecified), the inhibition is reported as -8.67% (inactive). For `COc1ccc(C2CC(c3ccccc3)=NN2C(=O)COC(=O)COc2ccccc2)cc1` (stereo unspecified), the inhibition was 20.3% (active). In the case of `CCC(C)(C)c1ccc(Oc2ccc(NC(=O)COC(=O)C3=COCCO3)cc2)cc1`, the inhibition is reported as 35.7% (active). `CCCCCN1CCCCC(NC(=O)C(C)CCC)C1=O` (stereo unspecified) was tested, and the inhibition was -6.07% (inactive). For `c1cncc(CNc2ccnc(-c3ccc4c(c3)OCO4)n2)c1`, the inhibition was -4.61% (inactive). `Cc1[nH]c2ccccc2c1C(=O)CN1CC(C)CC(C)C1` (stereo unspecified) was tested, and the inhibition was -6.1% (inactive). In the case of `CCCC(=O)Nc1cccc(NC(=S)NC(=O)C(C)Oc2ccc(Cl)cc2Cl)c1` (stereo unspecified), the inhibition is reported as 6.41% (inactive). `N#C/C(=C\c1cccnc1)C(=O)Nc1ccc(SC(F)F)cc1` was tested, and the inhibition was 9.34% (inactive). In the case of `O=C(CSc1nnc(-c2ccccn2)n1-c1ccccc1)Nc1ccc2cn[nH]c2c1`, the inhibition is reported as 1.78% (inactive). In the case of `O=C(NC1CCC1)c1ccc(C#CC2CC2)cn1`, the inhibition is reported as -7.03% (inactive). For `C=CC[C@@H](CC(=O)N[C@H](CO)Cc1ccccc1)C(=O)N[C@@H](COC(=O)[C@@H](CC=C)Cc1ccc(F)cc1)Cc1c[nH]c2ccccc12`, the inhibition was 0.04% (inactive). `CC(C)c1ccc(S(=O)(=O)N2CCN(C(C)C(=O)NC3CCCC3)CC2)cc1` (stereo unspecified) was tested, and the inhibition was -11.6% (inactive). For `COc1ccc(OCCCn2cccc2/C=C2/C(=N)N3OC(C)=CC3=NC2=O)cc1`, the inhibition was 24.4% (active). With `Cc1ccc(CSc2nnc(SCC(=O)NN=Cc3cc(Br)ccc3F)s2)cc1` the inhibition was -6.1% (inactive). `Cc1ccccc1NC(=O)C1CCN(c2ncccn2)CC1` was tested, and the inhibition was -49.2% (inactive). `CC(C)c1ccc(S(=O)(=O)NC2CCCC2)cc1` was tested, and the inhibition was -3.8% (inactive). For `Cc1cc(=O)[nH]c(SCC(=O)Nc2ccc(Cl)cc2C)n1`, the inhibition was -0.31% (inactive). For `CCOc1ccc(Br)cc1S(=O)(=O)Nc1ccc(C(=O)OC(C)C(=O)N(C)c2ccccc2)cc1` (stereo unspecified), the inhibition was 22.5% (active). `O=C(CNC(=O)c1ccc(Cl)cc1Cl)NCC(=O)Nc1ccccc1N1CCOCC1` was tested, and the inhibition was 83.6% (active). For `CC(NCc1ccco1)C(=O)N1CCCCC1` (stereo unspecified), the inhibition was -0.25% (inactive). In the case of `CCOc1ccccc1-c1cc(C(=O)N/N=C(\C)c2cccnc2)c2ccccc2n1`, the inhibition is reported as 0.58% (inactive). In the case of `CCOC(=O)[C@@H]1[C@H]2COc3ccc(Br)cc3[C@H]2N2C(=O)N(c3ccc(C)cc3)C(=O)[C@@]12C`, the inhibition is reported as 1.71% (inactive). For `Nn1c(SCC(=O)N2c3ccccc3Sc3ccccc32)nnc1-c1n[nH]c2c1CCC2`, the inhibition was -5.44% (inactive). For `O=C(c1cccs1)n1nc(NCc2ccccc2)nc1NCc1ccccc1`, the inhibition was -4.16% (inactive). In the case of `Cc1ccc(NC(=O)c2cc(C)nn2-c2ccccc2)c(C)c1`, the inhibition is reported as 1.23% (inactive). In the case of `C[C@H]1CN(c2ccc(Br)cc2)C(=O)[C@@H]1CC(=O)Nc1ccc(Br)cc1`, the inhibition is reported as -2.69% (inactive). With `COC(=O)c1ccccc1-n1cc(COC(=O)NCCc2ccccc2)nn1` the inhibition was -5.72% (inactive). With `c1ccc(C2CNCc3c2ccc2ccccc32)cc1` (stereo unspecified) the inhibition was -2.76% (inactive). For `COc1cccc(Cn2cc(COC(=O)Nc3ccc(F)cc3)nn2)c1`, the inhibition was 3.55% (inactive). In the case of `COC(=O)N(NC(=O)C(O)(C(C)C)C(C)C)c1ccccc1`, the inhibition is reported as -0.6% (inactive). For `COc1cccc(N2CCN(CC(=O)N(C)Cc3ccc(F)cc3)CC2)c1`, the inhibition was -2.14% (inactive). With `COc1ccc(-c2cc(-c3nnc(SCc4ccc([N+](=O)[O-])cc4)n3N)[nH]n2)cc1` the inhibition was 0.29% (inactive). `CC(C)N1CCCCC(NC(=O)C(C)(C)C)C1=O` (stereo unspecified) was tested, and the inhibition was -0.89% (inactive). `COc1ccc(C2Nc3ccccc3C(=O)N2Cc2cccs2)cc1COc1c(C)cccc1C` (stereo unspecified) was tested, and the inhibition was -298% (inactive). `COc1ccc(C(=O)NNC(=S)NC(=O)c2ccccc2)cc1` was tested, and the inhibition was 24% (active). With `COc1ccc(-n2c(COc3ccccc3)nnc2SCC(=O)Nc2ccc3c(c2)OCO3)cc1` the inhibition was 2.97% (inactive). For `O=C(NCCc1c[nH]c2ccc(Cl)cc12)c1ccc([N+](=O)[O-])cc1`, the inhibition was -1.95% (inactive). For `Cc1ccc(NC(=O)c2nc[nH]c2C(=O)N[C@@H](CCCCNC(=O)OC(C)(C)C)C(=O)OC(C)(C)C)cc1`, the inhibition was 22.4% (active). `CC(CCN1CCC(C(O)(c2ccccc2)c2ccccc2)CC1)Oc1ccc([N+](=O)[O-])cc1Cl` (stereo unspecified) was tested, and the inhibition was 14.3% (inactive). For `COC(=O)c1ccccc1Sc1c(/C=N/OCc2ccc(Cl)cc2)c(C(F)(F)F)nn1C`, the inhibition was -2.32% (inactive). With `O=C1c2ccccc2C(=O)N1CCOc1ccc(F)cc1` the inhibition was 0.68% (inactive). `CSc1ccccc1NC(=O)Cc1ccc(Br)cc1` was tested, and the inhibition was 2.92% (inactive). With `Cc1cccc(C(=O)Nc2c(-c3ccc(F)cc3)nc3ncccn23)c1` the inhibition was -329% (inactive).
